Most compounds without a hit are left out; they make up all but 3.7% or so of the library.
TGFb inhibitor: inhibitors of TGF-b signaling; AID 588855; 1.2% of 410,000 active; HepG2 CAGA-GFP TGF-b/SMAD3 reporter, GFP fluorescence, 18 h; TGF-beta stimulated, 500 pg/mL final; Potency, µM (top dose mostly 46.1 µM), for the others: at the highest dose activity, negative = inhibition, actives largely listed as inhibitors; further: on the % scale 0 is the no-effect control and ±100 the full control effect; nearly all actives have a fitted effect of over 65% in size
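HEPG2 CAGA-GFP, 1000 cells/well; 2 h settle, 37 C; cpd via pin tool; TGF-b 500 pg/mL final; 18 h, 37 C; GFP imaging ex488/em500-530; %Activity normalised to -TGF-b and +DMSO controls; CRC fit, curve class.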
ATXN2 expr inh: reduces ATXN2 reporter expression in HEK-293 cells. 0.72% of 360,000 active. HEK-293 ATXN2-luciferase reporter, luminescence, 24 h. Potency, µM (series often up to 57 µM), without a hit: at the top dose activity change, negative = inhibition, actives largely listed as inhibitors. AID 1745845; further: on the % scale 0 is the no-effect control and ±100 the full control effect; nearly all actives have a fitted effect of over 55% in size
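ATXN2-luciferase reporter cells (luciferase flanked by upstream and downstream ATXN2 gene portions) were treated 24 h at 37 °C with compounds at up to 57 uM. SteadyGlo luminescence gave expression; GF-AFC fluorescence gave viability.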
GLP1R ag: GLP-1 receptor (human) agonism | P43220 | Potency, µM (top dose mostly 45.6 µM), for the others: top-dose activation, usual class: activators | AID 624172 | 0.007% of 380,000 active | HEK293 GLP-1R CRE-luciferase, luminescence, 4-6 h; cells express a hypersensitive GLP-1R form; further: % of control where 0% means no effect
Target sequence (P43220 whole entry, looked up): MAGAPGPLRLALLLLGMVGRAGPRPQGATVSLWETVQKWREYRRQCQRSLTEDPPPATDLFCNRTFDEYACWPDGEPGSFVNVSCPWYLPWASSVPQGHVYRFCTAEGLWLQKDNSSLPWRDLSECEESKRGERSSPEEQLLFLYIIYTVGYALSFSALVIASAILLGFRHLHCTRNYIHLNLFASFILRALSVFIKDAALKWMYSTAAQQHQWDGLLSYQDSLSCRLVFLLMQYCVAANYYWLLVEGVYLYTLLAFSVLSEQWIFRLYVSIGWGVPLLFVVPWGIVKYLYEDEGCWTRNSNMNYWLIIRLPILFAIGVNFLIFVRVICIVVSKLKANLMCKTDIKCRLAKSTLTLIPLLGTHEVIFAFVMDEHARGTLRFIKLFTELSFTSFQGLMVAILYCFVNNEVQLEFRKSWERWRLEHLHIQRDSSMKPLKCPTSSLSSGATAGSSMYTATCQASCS
ATXN viability: cell viability loss in ATXN counter-screen. S2 cells (HEK-293 line with an ATXN2-luciferase reporter) viability, CellTiter-Fluor protease fluorescence, 24 h. 0.49% of 400,000 active. Potency, µM (doses to about 56.7 µM), most hits filed as cytotoxic; further: nearly all actives have a fitted effect of over 40% in size
GLP1R inv ag: GLP-1 receptor (human) inverse agonism; HEK293 GLP-1R CRE-luciferase, luminescence, 24 h; GLP-1R form is constitutively active; Potency, µM (titrated, usually from 38.3 µM), for the others: top-dose activity change, negative = inhibition, most hits filed as inhibitors; 1.6% of 410,000 active; AID 624417; further: on the % scale 0 is the no-effect control and ±100 the full control effect; nearly all actives have a fitted effect of over 55% in size
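Cells are plated, allowed 12 hours at 37 deg C, then treated with compounds for 24 hr before luciferase detection reagent is added and luminescence is read after 12 min at room temperature. The HEK293 line carries constitutively active GLP-1R with a cAMP-responsive reporter.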
HepG2 viability: counter-screen for TGF-b inhibitors: cytotoxicity in HepG2 cells; HepG2 CAGA-GFP viability, ATP luminescence, 18 h; Potency, µM (titrated, usually from 46.1 µM), for inactives: at the top dose activity change, negative = cytotoxicity, actives largely listed as cytotoxic; 0.76% of 410,000 active; AID 588856
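CellTiter-Glo luminescence gave cytotoxicity after 18 hours at 37 degrees C. The cells were HepG2 CAGA-GFP in 1% FBS DMEM, stimulated with 500 pg/mL TGF-beta after compound addition. %Activity was normalised to no-cell wells (complete cell-killing) and DMSO (no toxicity), and curves were fitted and classified.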
An asterisk follows results filed as active; ! = not active in a repeat; [ ] = dose if it differs, or a comment. The call rests on the fitted dose curve; in most records, active means well fitted curve in the direction sought with a large enough effect; inconclusive means small, poorly fitted or top-dose-only effect, or another doubt; inactive means no such curve, though single readings can be large; an effect the other way counts as inactive or inconclusive. Potency means the concentration at half of the fitted maximal effect.

Screening CC(=O)Nc1ccc(-c2ccnc3c2CC(C(=O)NCc2cccc(Cl)c2)O3)cc1 (stereo not drawn) returned TGFb inhibitor 4%, ATXN2 expr inh 4%, GLP1R ag inconclusive, ATXN viability inconclusive, GLP1R inv ag 3.5µM* and HepG2 viability -1%.
`COc1ccc(S(=O)(=O)N2CCC(Oc3ccc(-n4cnnn4)cc3)CC2)cc1OC` gave TGFb inhibitor 0%, GLP1R inv ag 13% and HepG2 viability -10%.
Screening Cc1ccc(NCc2nc3ccccc3n2CCOc2ccccc2)cc1 returned TGFb inhibitor 18µM*!, ATXN2 expr inh 19%, GLP1R ag 9%, ATXN viability inconclusive, GLP1R inv ag inconclusive and HepG2 viability -29%.
For COc1ccc(Br)cc1/C=N/NC(=O)Cn1nnnc1N the results were TGFb inhibitor inconclusive, ATXN2 expr inh 9%, GLP1R ag 1%, ATXN viability inactive, GLP1R inv ag -16% and HepG2 viability -50%.
Oc1[nH]c2ccccc2c1N=NC(=S)N1CCOCC1 was read as TGFb inhibitor 7.1µM*, GLP1R ag 2%, ATXN viability 3.2µM*, GLP1R inv ag inconclusive and HepG2 viability 3.2µM*.
For CC(C)(C)c1ccc(/C=N/Nc2nncn2N)cc1 the results were TGFb inhibitor -10%, ATXN2 expr inh -5%, GLP1R ag -2%, ATXN viability inactive, GLP1R inv ag -17% and HepG2 viability 3.5µM*.
COc1ccc(CC(=O)NCC2CCCN(Cc3ccc(OC(F)(F)F)cc3)C2)cc1 (stereo not drawn) was read as TGFb inhibitor -1%, ATXN2 expr inh -27%, GLP1R ag 21%, ATXN viability inactive, GLP1R inv ag 10µM* and HepG2 viability -29%.
Screening CCOc1ccccc1CNC(=O)c1cccn1-c1nnc(N2CCCC2)s1 returned TGFb inhibitor -15%, GLP1R inv ag -13% and HepG2 viability -25%.
Screening O=C(CSc1ncccn1)N1CCCc2ccccc21 returned TGFb inhibitor -8%, ATXN2 expr inh 7%, GLP1R ag 4%, ATXN viability inconclusive, GLP1R inv ag 28% and HepG2 viability 6%.
Screening C=CC[N+]1([C@H]2C[C@H]3[C@@H]4CC[C@H]5C[C@H](O)[C@@H](N6CCOCC6)C[C@]5(C)[C@H]4CC[C@]3(C)[C@H]2OC(C)=O)CCCC1 returned GLP1R ag 7%.
`CCn1c(=O)c([N+](=O)[O-])c(Cl)c2ccccc21` gave TGFb inhibitor inconclusive, ATXN2 expr inh -5%[11.3 µM], GLP1R ag -1%, ATXN viability 35µM*, GLP1R inv ag inconclusive and HepG2 viability -57%.
For Cc1c(C(=O)Nc2ccc(Br)cc2)cnn1C the results were TGFb inhibitor 7%, ATXN2 expr inh 48%, GLP1R ag 7%, ATXN viability inactive, GLP1R inv ag 8% and HepG2 viability -59%.
`O=c1c(Cl)c(Cl)cnn1-c1ccccc1` gave TGFb inhibitor inconclusive, ATXN2 expr inh inconclusive, GLP1R ag -6%, ATXN viability inconclusive, GLP1R inv ag inconclusive and HepG2 viability 14µM*.
For Cc1ccc(OCC(O)Cn2c(=N)n(CCN3CCOCC3)c3ccccc32)cc1 (stereo not drawn) the results were TGFb inhibitor -11%, ATXN2 expr inh -11%, GLP1R ag 4%, ATXN viability inconclusive, GLP1R inv ag inconclusive and HepG2 viability -23%.
For CC(C)N(C(=O)CSc1nc2ccccc2n1Cc1ccccc1F)C(C)C the results were TGFb inhibitor -7%, ATXN2 expr inh -15%, GLP1R ag 4%, ATXN viability inactive, GLP1R inv ag 2.2µM* and HepG2 viability -28%.
CC(C)NC(C(=O)Nc1cc(Cl)cc(Cl)c1)c1ccccc1 (stereo not drawn) was read as TGFb inhibitor inconclusive, ATXN2 expr inh -13%, GLP1R ag -4%, ATXN viability inactive, GLP1R inv ag 7.9µM* and HepG2 viability -7%.
`Cc1sc2nc(CN(C(=O)c3cccs3)C3CCCC3)[nH]c(=O)c2c1C` gave TGFb inhibitor -18%, ATXN2 expr inh 13%, GLP1R ag -4%, ATXN viability inactive, GLP1R inv ag inconclusive and HepG2 viability -21%.
C/C=C/c1ccc(OCCCCOc2ccc(OC)cc2)c(OC)c1 was read as TGFb inhibitor -13%, ATXN2 expr inh -18%, GLP1R ag 8%, ATXN viability inactive, GLP1R inv ag inconclusive and HepG2 viability -2%.
Screening CCOc1ccc(-c2cn3c(n2)sc2cc(C(=O)NCCCN4CCCCCC4)ccc23)cc1 returned TGFb inhibitor inconclusive, ATXN2 expr inh inconclusive, GLP1R inv ag 8% and HepG2 viability 11µM*.
For CN=c1scc(-c2ccccc2F)n1/N=C/c1ccc[nH]1 the results were TGFb inhibitor -13%, ATXN2 expr inh 3.2µM*, GLP1R ag -10%, ATXN viability inconclusive, GLP1R inv ag -70% and HepG2 viability -24%.
For O=C(Nc1ccncc1)c1cc2ccccc2cc1O the results were TGFb inhibitor 13µM*, ATXN2 expr inh 12%, GLP1R ag -20%, ATXN viability inconclusive, GLP1R inv ag -11% and HepG2 viability -14%.
`COc1ccc2cc([S+]([O-])Cc3ncc(C)c(OC)c3C)nc2c1` gave ATXN2 expr inh 21%.
Cc1ccc(S(=O)(=O)NCCSCc2ccccc2)cc1 was read as TGFb inhibitor -1%, ATXN2 expr inh 1%, GLP1R ag 7%, ATXN viability inactive, GLP1R inv ag inconclusive and HepG2 viability -24%.
For CCOC(=O)C1=C(C)NC(C)=C(C(=O)OCC)C1c1ccccc1C=CC(=O)OC(C)(C)C the results were GLP1R ag 7%.
`COc1ccccc1N1CCN(C(=O)Cn2ncc3c(=O)oc4ccccc4c32)CC1` gave TGFb inhibitor inconclusive, ATXN2 expr inh inconclusive, GLP1R ag -2%, ATXN viability inconclusive, GLP1R inv ag -27% and HepG2 viability -37%.
`CCOc1ccc(CCN2CN(CC)CNC2=S)cc1OCC` gave TGFb inhibitor -20%, ATXN2 expr inh -23%, GLP1R ag 8%, ATXN viability inactive, GLP1R inv ag -5% and HepG2 viability 8.9µM*.
For COCCNc1oc(-c2ccc(Cl)cc2)nc1C#N the results were TGFb inhibitor 18%, ATXN2 expr inh 55%, GLP1R ag 5%, ATXN viability inactive, GLP1R inv ag 14% and HepG2 viability 68%.
